Results as given in PubChem BioAssay (NCI).
Compounds without any hit were thinned out: in the full panel of roughly 83,000, 20% have a hit.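 In brief: 96-well plates, 48 h treatment, single concentration, percent growth endpoint.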 Values without a mark were called inactive. The source made the active and inactive calls. How the source made its calls: active means growth percent below 10; inactive means the rest.

Legend:
Assay in all cases: NCI-60 one-dose screen, 48 h (100 = growth as untreated, 0 = no growth, -100 = all killed)
NCI-H23 lung = conditions: 10 µM unless noted
NCI-H226 lung = conditions: 10 µM unless noted
NCI-H322M lung = conditions: 10 µM unless noted
HOP-62 NSCLC = conditions: 10 µM unless noted
NCI-H460 lung = conditions: 10 µM unless noted
HOP-92 NSCLC = conditions: 10 µM
NCI-H522 lung = conditions: 10 µM unless noted
A549/ATCC NSCLC = conditions: 10 µM unless noted
786-0 renal = conditions: 10 µM unless noted
COLO 205 colon = conditions: 10 µM unless noted
DU-145 prostate = conditions: 10 µM unless noted
K-562 leukemia = conditions: 10 µM unless noted
MALME-3M melanoma = conditions: 10 µM unless noted
MDA-MB-231 breast = conditions: 10 µM unless noted
RXF 393 renal = conditions: 10 µM unless noted
SF-268 CNS = conditions: 10 µM unless noted
SF-295 CNS = conditions: 10 µM unless noted
SF-539 CNS = conditions: 10 µM unless noted
UACC-257 melanoma = conditions: 10 µM unless noted

SMILES | growth (NCI-H23 lung) [%] | growth (NCI-H226 lung) [%] | growth (NCI-H322M lung) | growth (HOP-62 NSCLC) | growth (NCI-H460 lung) | growth (HOP-92 NSCLC) | growth (NCI-H522 lung) | growth (A549/ATCC NSCLC) | growth (786-0 renal) [%] | growth (COLO 205 colon) | growth (DU-145 prostate) | growth (K-562 leukemia) | growth (MALME-3M melanoma) | growth (MDA-MB-231 breast) | growth (RXF 393 renal) | growth (SF-268 CNS) [%] | growth (SF-295 CNS) | growth (SF-539 CNS) | growth (UACC-257 melanoma) [%]
C=C1CC[C@@H]2[C@](C)(CO)[C@H](O)CC[C@@]2(C)[C@@H]1C/C(O)=C1\CCOC1=O | 104 | 108 | 103% | 102% | 103% | 101% | 82.5% | 96% | 111 | 130% | 102% | 73.1% | 105% | 110% | 123% | 98.8 | 103% | 108% | 93.1
Cn1ccnc1C(=O)/C=C/C=C/c1ccc(C(=O)Nc2ccc(F)cc2)cc1 | 18.2 | 54.7 | 61.1% | 44.7% | 34.2% | 82.9% | 4.66% (active) | 56.7% | 22.8 | 32.8% | 18.8% | 12.6% | 19.9% | 12.3% | -25.1% (active) | 22 | 59% | -25.4% (active) | 46.8
COc1cc(OC)c(/C=C/S(=O)(=O)Cc2ccc(OC)c(NCC(=O)NO)c2)c(OC)c1 | 15.4 | 25.6 | 45.6% | 20.8% | 10.8% | 51.8% | 3.67% (active) | 22.3% | 28.1 | -67.6% (active) | 13.8% | 11.6% | 61.8% | 25.4% | -0.671% (active) | 31.9 | 6.88% (active) | -5.59% (active) | 62.4
Cc1ccc(-c2cc3nc(C(Cl)Cl)nc(-c4ccco4)n3n2)cc1 | 59.8 | 87 | 2.67% (active) | -12.3% (active) | -21.6% (active) | -0.128% (active) | 94.5% | 2.51% (active) | 59.5 | -39.4% (active) | -24.3% (active) | 55.5% | 93.3% | -21.7% (active) | -46.1% (active) | 20.5 | -4.81% (active) | -32.6% (active) | 57
Clc1cccc(/C=N/Nc2nc(N/N=C/c3cccc(Cl)c3Cl)nc(N3CCCCC3)n2)c1Cl | 99.7 | 97.5 | 90% | 98.2% | 33.8% | 86.2% | 76.6% | 55.6% | 102 | 90.3% | 73.4% | 78.1% | 92.5% | 84.2% | 112% | 86.4 | 92.7% | 84.3% | 100
COC(=O)/C=C/c1c(C2(C)NC(=O)c3ccccc3N2)c(=O)oc2ccc(Cl)cc12 (centres undefined) | 96.3 | 88.1 | 95.1% | 92.7% | 96.3% | 88.9% | 68.3% | 95.2% | 96.3 | 117% | 102% | 105% | 88.3% | 89.2% | 69.5% | 92.9 | 95.3% | 95.8% | 98
Nc1ccccc1NC(=O)c1ccc(NC(=O)C/C=C/c2cccnc2)cc1 | 41.6 | 46.6 | 47.6% | 36.5% | 46.8% | 11.3% | 7.23% (active) | 47.2% | 53.3 | 10.3% | 14.1% | 17.1% | 18.1% | 50.5% | -13.9% (active) | 35.3 | 34.9% | 7.57% (active) | 26.6
CN1CCN(c2ccc(/C=N/n3cnc4oc(-c5ccccc5)cc4c3=N)cc2)CC1 | 93.6 | 87.5 | 91.1% | 84.2% | 99.6% | 61.4% | 84.4% | 75.1% | 52.8 | 63.5% | 100% | 6.36% (active) | 113% | 65.3% | -5.53% (active) | 92.5 | 99.6% | 84.9% | 96.7
CCCCc1nc(/C=N/Nc2nc(Nc3ccccc3)nc(Nc3ccc(S(N)(=O)=O)cc3)n2)c(Cl)[nH]1 | 101 | 99 | 99.1% | 101% | 100% | 60.1% | 41.9% | 108% | 95.3 | 72% | 84.6% | 38% | 99.7% | 67% | 117% | 65.9 | 102% | 81.2% | 108
O=C(/C=C/c1ccc(F)cc1)c1ccc(O)cc1 | 95.6 | 105 | 121% | 107% | 103% | 109% | 90.1% | 92.2% | 95.2 | 112% | 95.5% | 58.7% | 118% | 100% | 105% | 101 | 104% | 93.7% | 95.5
C#Cc1nc(C(C)=O)cs1 | 102 | 99.7 | 106% | 103% | 106% | 111% | 92.1% | 108% | 98.6 | 115% | 109% | 90.6% | 105% | 103% | 95.6% | 105 | 106% | 99.1% | 107
N=c1c2cc(-c3ccccc3)oc2ncn1/N=C/c1ccc(Br)cc1 | 102 | 71.3 | 78.1% | 73.7% | 15.8% | 105% | 91.8% | 44.2% | 59.2 | 98.9% | 50.9% | 80% | 16.3% | 93.4% | 86.6% | 68.9 | 84.2% | 74.2% | 89.8
O=C(CSc1nnc(-c2ccc3nc(-c4ccccc4)[nH]c3c2)o1)Nc1ccc(C(=O)/C=C/c2ccccc2)cc1 | 100 | 106 | 102% | 104% | 113% | 149% | 93.4% | 106% | 102 | 110% | 107% | 112% | 94.5% | 105% | 114% | 109 | 109% | 96.8% | 103
CNC(=O)c1cc(N2CCc3cc(NC(=O)Nc4ccc(Cl)c(C(F)(F)F)c4)ccc32)ccn1 | 56.1 | 77.2 | 87.1% | 85.1% | 38% | 68% | 50% | 49.2% | 49.7 | 58% | 63.6% | 33.7% | 64.5% | 67.2% | -8.94% (active) | 70.1 | 26.5% | 48.8% | 72.7
N#Cc1cccc(CN2CCc3ncn(Cc4ccc(Cl)cc4)c(=O)c3C2)c1 | 26.2 | 30.4 | 42.9% | 31.2% | 13.5% | 30.3% | 16.6% | 24.9% | 42.8 | 11.7% | 26.9% | 24.2% | 41.5% | 26.9% | 14.3% | 27.2 | 8.57% (active) | 33.6% | 12.3
COc1ccc(S(=O)(=O)NCCCNc2nccc(-c3[nH]c(-c4ccccc4)nc3-c3ccc(Cl)c(O)c3)n2)cc1 | 83.4 | 103 | 96.5% | 91.7% | 85.6% | 114% | 69.1% | 102% | 125 | 86.3% | 89.3% | 55.2% | -7% (active) | 61.4% | 140% | 92 | 96.4% | 101% | 23.6
